14-3-3 Bad PPI: disrupts binding of bovine 14-3-3 zeta to phospho-Bad peptide. TR-FRET 14-3-3zeta/Dy647-pBad peptide displacement, 1 h. inhibition, % at 21.7 µM. AID 781. hit rate 0.71% among 220,000. P63103;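 active = inhibition above about 70%, limit read from the data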
Target sequence (P63103 whole entry, looked up): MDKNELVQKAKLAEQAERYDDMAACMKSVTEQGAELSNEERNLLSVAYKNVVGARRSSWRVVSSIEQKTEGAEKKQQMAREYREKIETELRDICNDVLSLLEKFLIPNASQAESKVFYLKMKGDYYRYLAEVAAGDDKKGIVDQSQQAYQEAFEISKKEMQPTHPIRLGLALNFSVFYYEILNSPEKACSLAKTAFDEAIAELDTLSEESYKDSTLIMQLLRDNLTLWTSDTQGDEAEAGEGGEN
eIF4E-4G inh: inhibitors of eIF4E and eIF4G interaction in translation initiation | TR-FRET eIF4E-eIF4GI(517-606) binding, 2 h | inhibition, % at 21.7 µM | hit rate 0.37% among 220,000 | AID 782
Bim-Mcl-1: human Bim-Mcl-1 interaction inhibition; inhibition, % at 10 µM; Q07820; Bead-based flow cytometry, Bim peptide-Mcl-1 binding; hit rate 0.1% among 190,000; in the data active = inhibition above about 40%
Mcl1-Bid inh: disrupts binding of human Mcl-1 to Bid peptide; hit rate 0.97% among 220,000; inhibition, % at 21.7 µM; Q07820; TR-FRET Mcl-1/Bid-Dy647 peptide binding, 1536-well;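 active = compounds that cut the binding signal by more than half at the single screening dose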;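 note: His-tagged Mcl-1 with europium anti-His antibody binding Bid BH3 peptide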
NCF1 inh: inhibitors of human p47phox binding | p47phox/p22phox peptide binding, fluorescence polarization, 2 h | inhibition, % at 24.7 µM | hit rate 0.53% among 220,000 | AID 1274
Mcl1-Noxa inh: disrupts binding of human Mcl-1 to Noxa peptide; TR-FRET Mcl-1/Noxa peptide binding, 2 h; AID 1022; Q07820; inhibition, % at 21.7 µM; hit rate 1.5% among 220,000;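 active = compounds that cut the protein-peptide binding signal by more than 50% relative to plate controls in a single-dose test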;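 note: His-tagged Mcl-1 with rhodamine Noxa BH3 peptide and terbium anti-His antibody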
Large screens that a line does not name were inactive; [ ] = dose if it differs, or a comment. Hits are enriched below; roughly 3.3% of the tested compounds scored in any of these assays.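 Rule for the calls, unless noted: active = inhibition above about 30% (limit read from the data); inactive = the rest.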

CN(C)CCC1Sc2ccccc2Oc2ccccc21 (centres undefined)	Mcl1-Bid inh 58
Cc1cc2cc3c(=O)[nH]c(=O)[nH]c3nc2cc1C	NCF1 inh 151 (no result: Bim-Mcl-1)
CCOc1cc(C(=O)Nc2ccc(N3CCOCC3)cc2)cc(Br)c1OC	Mcl1-Noxa inh 61
CC(CN1CCN(C)CC1)OC(=O)c1ccccc1Cl (centres undefined)	14-3-3 Bad PPI 84.9
O=C(CCC1CCCN(C(=O)c2ccc3cc[nH]c3c2)C1)NCc1ccc(F)c(F)c1 (centres undefined)	none
COC(=O)CSc1ccc(S(=O)(=O)N2CCCCCC2)cc1[N+](=O)[O-]	none
CC(=O)c1sc(N/N=C\c2ccccc2O)nc1C	none
Oc1ccc(/C=N/Nc2ccc(C(F)(F)F)cn2)cc1	none
N#C/C(=C(/O)COC(=O)c1ccc(Cl)c(S(=O)(=O)N2CCOCC2)c1)c1nc2ccccc2[nH]1	Mcl1-Noxa inh 52
C=C(C)c1cccc(C(C)(C)NC(=O)N2CCCC(C)C2)c1 (centres undefined)	none
Cc1cccc(Nc2n[nH]c(=S)s2)c1C	eIF4E-4G inh 58.1
Nc1cc2nsnc2cc1Br	Mcl1-Noxa inh 61
O=C(N/N=C\C=C\c1ccco1)c1cc(-c2ccc3ccccc3c2)n[nH]1	Mcl1-Noxa inh 93
COC/C=C/C1=CC2=CC(=O)C(C)(OC(=O)c3cnc4ccccc4n3)C(=O)C2=CN1Cc1ccc(OC)cc1 (centres undefined)	Mcl1-Noxa inh 57 (no result: Bim-Mcl-1)
COc1ccc(-n2nc([N+](=O)[O-])c(=NCCC3=CCCCC3)n2O)cc1	none
CCOC(=O)/C=C/C(=O)Nc1cccc([N+](=O)[O-])c1	Mcl1-Noxa inh 66.5
Nc1nnc(-c2ccco2)s1	none
CC(C)=NNc1cc([N+](=O)[O-])cc2c1C(=O)N(C)S2=O (centres undefined)	none
CCOC(=O)c1c(C)[nH]c(C(=O)COC(=O)/C=C/c2ccc3c(c2)OCO3)c1C	Mcl1-Bid inh 56
CS/C(=N\S(=O)(=O)c1cccs1)NC(=O)CSc1nc2ccccc2s1	14-3-3 Bad PPI 73, Mcl1-Noxa inh 53
Cc1cc(=O)oc2cc(OC(=O)CCCCCN3C(=O)c4ccccc4C3=O)ccc12	none
CC1CCN(C(=S)NC(=O)c2cccs2)CC1	none
CCC(C)c1ccc(NC(=O)COC(=O)C2=COCCO2)cc1 (centres undefined)	none
O=C(C[n+]1cc(-c2ccccc2)n2c1CCC2)N1c2ccccc2Sc2ccccc21	Mcl1-Bid inh 90
CC1CC(C)CN(C(=O)C(C)N(C)CC(=O)Nc2ccc(Cl)cc2)C1 (centres undefined)	none (no result: NCF1 inh)
COc1ccc2nc(NC(=O)CSc3nnc(N)s3)sc2c1	Mcl1-Noxa inh 54
CC(C)c1ccc(OCC(=O)NCCO)cc1	none
CCC(C)(C)n1nnnc1C(c1cccnc1)N1CCN(c2cccc(C(F)(F)F)c2)CC1 (centres undefined)	none
COc1ccc(-c2ccc(/C=N/NC(=O)c3cccnc3)o2)c([N+](=O)[O-])c1	14-3-3 Bad PPI 79[fluorescence artefact?], Mcl1-Noxa inh 74
COc1ccc(C(=O)NC(=S)Nc2ccc3oc(=O)ccc3c2)cc1	none
CC(NS(=O)(=O)c1cccc(Cl)c1)C(=O)N(C)C1CCN(C)CC1 (centres undefined)	Mcl1-Noxa inh 52.6
O=[N+]([O-])c1cc(CN(CCO)CCO)ccc1O	none (no result: Bim-Mcl-1)
Cc1cccc(CNC(=O)CCc2nnc(C3CCCCC3)o2)c1	none
CC1(C)Cc2c(C#N)c(OCC(=O)c3ccc(Cl)cc3)nc(-c3ccco3)c2CO1	none
O=C(N/N=C/c1cccnc1)C1CC1(c1ccccc1)c1ccccc1 (centres undefined)	none
OC(CON=C1c2ccccc2-c2ccccc21)CN1CCNCC1 (centres undefined)	none (no result: NCF1 inh)
COC(C[C@@H](O)[C@H](C)[C@@H](O)COCc1ccccc1)OC	none (no result: Bim-Mcl-1)
Cc1nc(SCC(=O)Nc2ccc3c(c2)OCCO3)c2oc3ccccc3c2n1	none
C=C1c2cc(C)ccc2NC(=O)N1c1ccccc1	none

Bioassay records from PubChem.
